High-throughput results (PubChem BioAssay)
A selection: hits, their analogues and other compounds. The true share with any hit is near 7.5%.
Luc counter: blocks Kinase-Glo luciferase, a counter-screen artifact. Kinase-Glo luciferase, ATP luminescence, 8 min. Potency, µM (series often up to 38.3 µM), for inactives: at the highest dose activity change, negative = inhibition, usual class: inhibitors. 0.28% of 200,000 active. AID 1379; note: % is set by controls: 0 for no effect and ±100 for the full control effect; nearly all actives have a fitted effect of over 60% in size
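Luminescence was the read-out, taken after 8-minute incubation at ambient temperature. Luciferase turned over luciferin with 10 uM ATP in imidazole pH 7.2 buffer containing KCl, MgCl2, Tween 20 and BSA.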
ELG1 genotox: genotoxicity induction in ELG1-luciferase HEK293T cells. HEK293T ELG1-luciferase reporter, luminescence, 16 h. Potency, µM (series often up to 46 µM), for the others: at the top dose activity change, positive = activation, usual class: activators. 1.3% of 330,000 active; note: % of control where 0% means no effect; nearly all actives have a fitted effect of over 60% in size
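Reporter readout depends on ELG1 protein level, which increases with genetic stress. After 16 hr compound exposure at 37 °C, luciferase activity was quantified using ONE-Glo.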
Rab9 prom act: activates the Rab9 promoter. Huh7 Rab9 promoter-luciferase reporter, luminescence, 24 h. Potency, µM (doses to about 9.22 µM), without a hit: at the highest dose activation, negative = inhibition, usual class: activators. 2.8% of 320,000 active. AID 485297; note: % of control where 0% means no effect; nearly all actives have a fitted effect of over 60% in size
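Using Huh7 cells stably transfected with Rab9 promoter–luciferase, compounds were incubated 24 h at 37 °C, 5% CO2; luciferase luminescence was read 10 min after reagent addition.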
FLuc counter: firefly luciferase modulation, counter-screen for miR-21 project; 6.9% of 360,000 active; purified FLuc, Km substrates, luminescence inhibition; Potency, µM (series often up to 57.5 µM), for inactives: top-dose activity change, negative = inhibition, actives largely listed as inhibitors; P08659;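 note: plate controls were vehicle for no effect and reference inhibitor for full effect; nearly all actives have a fitted effect of over 55% in size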
Target sequence (P08659 whole entry, looked up): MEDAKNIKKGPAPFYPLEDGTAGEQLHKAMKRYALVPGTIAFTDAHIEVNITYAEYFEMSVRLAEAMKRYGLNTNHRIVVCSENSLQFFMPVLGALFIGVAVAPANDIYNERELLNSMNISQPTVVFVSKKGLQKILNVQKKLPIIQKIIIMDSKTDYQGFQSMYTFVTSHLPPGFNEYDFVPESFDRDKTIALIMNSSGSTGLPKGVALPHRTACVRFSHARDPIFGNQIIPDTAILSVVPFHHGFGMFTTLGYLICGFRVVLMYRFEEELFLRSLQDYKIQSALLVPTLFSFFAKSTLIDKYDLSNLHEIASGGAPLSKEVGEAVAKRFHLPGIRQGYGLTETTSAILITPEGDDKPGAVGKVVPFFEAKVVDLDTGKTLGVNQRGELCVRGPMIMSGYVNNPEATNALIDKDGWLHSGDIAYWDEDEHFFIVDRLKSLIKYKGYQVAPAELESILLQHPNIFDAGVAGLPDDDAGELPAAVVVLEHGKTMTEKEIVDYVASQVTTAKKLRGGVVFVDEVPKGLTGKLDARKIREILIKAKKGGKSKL
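Purified P. pyralis luciferase (10nM final) with 10uM D-luciferin and 10uM ATP (Km levels) in 50mM Tris acetate pH 7.5, 10mM Mg acetate, 0.01% Tween-20, 0.05% BSA; qHTS 6-point titration, ~60 µM downward; luminescence read.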
SMN2 splice enh: SMN2 splice variant enhancement; HEK293 SMN2-luciferase splicing reporter, luminescence, 30-36 h; Potency, µM (highest dose often 46.1 µM), for inactives: top-dose activity change, positive = activation, usual class: activators; 2.8% of 210,000 active; AID 1458; note: % of control where 0% means no effect; nearly all actives have a fitted effect of over 55% in size
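qHTS luciferase splicing reporter: luminescence rises when SMN2 exon 7 is included in transfected HEK293 cells. Compound exposure lasted 30-36 h at 37C, with 4.5 mM final sodium butyrate as control, followed by a ONE-Glo read.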
NPC1 prom act: activates the NPC1 promoter | 2.4% of 320,000 active | Potency, µM (series often up to 9.22 µM), for the others: at the highest dose activation, hits mostly activators | Huh7 NPC1 promoter luciferase reporter, 24 h | AID 485313; note: % of control where 0% means no effect; nearly all actives have a fitted effect of over 60% in size
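Compounds in DMSO were transferred onto Huh7 NPC1-luciferase reporter cells pre-incubated 2 h; after 24 h at 37 °C, Amplite reagent was dispensed and luminescence recorded 10 min later.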
The depositor's hits bear a star; ? = inconclusive; / = no result shown; ! = a repeat was not active; [ ] = dose if it differs, or a comment. Calls come from the whole dose curve; as a rule, active = well fitted curve in the direction sought with a large enough effect; inconclusive = small, poorly fitted or top-dose-only effect, or another doubt; inactive = no such curve, though single readings can be large; an effect the other way counts as inactive or inconclusive. Potency is the fitted concentration of half-maximal effect.

SMILES | Luc counter | ELG1 genotox | Rab9 prom act | FLuc counter | SMN2 splice enh | NPC1 prom act
O=C(Nc1ccc([N+](=O)[O-])cc1Cl)c1cc(Cl)ccc1O | -5% | ? | 0.1µM* | 0.21µM* | 25µM*! | 0.065µM*
Nc1ccc(-c2nnc(-c3ccc(N)cc3)o2)cc1 | / | 16µM* | 3.5µM* | 3.4µM* | / | 3.5µM*
Cc1cccc(N2CCN(S(=O)(=O)c3ccc4c(c3)C(C(C)C)C(=O)N4)CC2)c1C (configuration not stated) | / | / | / | -8% | / | /
O=C(Cc1c[nH]c2ccccc12)Nc1nnc(C2CC2)s1 | -1% | -10% | -1% | 1% | 11µM* | 2%
O=[N+]([O-])c1ccccc1S(=O)(=O)Nc1cccc(-c2ccc(N3CCCC3)nn2)c1 | / | ? | 20% | 17µM* | / | 23%
CCCC(=O)Oc1c(Sc2ccc(Cl)cc2)c(C)nn1-c1ccccc1 | / | / | / | 11µM* | -4% | /
COc1ccccc1NC(=S)N1CC(C)(C)C1=O | / | -6% | -1% | -5% | / | 2%
Cc1nc(-c2ccccc2)sc1-c1ccn[nH]1 | -3% | 2.6µM* | 2.8µM* | 1.5µM* | 7.9µM* | 1.4µM*
COc1ccccc1-c1ccc(SCc2ccc(C)cc2)nn1 | -6% | 9% | 9% | 15µM* | -2% | 5%
COc1ccc(-c2coc3cc(O)c(OC)cc3c2=O)cc1 | / | ? | ? | ? | / | 26%
O=c1[nH]c(SCc2ccccc2F)nc2ccccc12 | -1% | 8% | 6% | 0% | / | -2%
CCCC(=O)Nc1ccc(C(=O)Nc2nc(CC(=O)OCC)cs2)cc1 | 14% | -1% | -1% | 15µM* | -3% | 1%
COc1ccc2c(c1)C(=O)/C(=C/C=C/c1ccccc1)CC2 | -5% | 5% | ? | 9.5µM* | 11µM* | ?
CCCCC(=O)OCC(=O)Nc1ccc(C)c(F)c1 | 1% | 2% | -8% | 17µM* | -13% | 1%
c1csc(CSc2nnc3sc4ccccc4n23)c1 | 2% | ? | 3.2µM* | 17µM* | 14µM* | ?
O=C1c2ccccc2C(=O)C1c1ccccn1 | / | ? | 1.4µM* | 11µM* | / | 2.5µM*
Cc1ccc(-c2nc(-c3nccc4ccccc34)oc2-c2ccccc2)cc1 | -15%[7.66 µM] | ? | 3.2µM* | 3µM* | 3.5µM* | ?
Cc1nn(-c2ccc(N3CCCC3)nn2)c(C)c1CCC(=O)Nc1ccccc1 | / | / | / | -6% | / | /
CCOc1ccc(S(=O)(=O)c2cc3cccc(OCC)c3oc2=O)cc1 | / | / | / | 6% | 7% | /
Cc1cc(=O)oc2cc(OCC(=O)Nc3c(C)n(C)n(-c4ccccc4)c3=O)c(Cl)cc12 | / | 0% | -1% | 2% | / | -3%
COCCCNC(=O)c1ccccc1Oc1ccccc1 | 1% | 0% | -4% | 2% | -11% | 0%
O=C(COc1ccccc1)N1CCCCCCC1 | / | 2% | -2% | 0% | / | 1%
COC(=O)c1ccccc1NC(=O)c1ccc(COc2ccccc2)o1 | -3% | / | / | 1% | -12% | /
Cc1ccc2nc(N(CCN3CCOCC3)C(=O)CCS(=O)(=O)c3ccccc3)sc2c1 | / | ? | ? | -2% | / | ?
CCCOc1ccc(OCCSc2nnc(N)s2)cc1 | -3% | 13µM* | ? | 4.8µM* | ? | ?
COc1ccc(-n2c(=O)c3ccccc3n(CC(=O)NCCc3ccccc3)c2=O)c(OC)c1 | / | / | / | -5% | -2% | /
Cc1ccccc1-c1nc2cc(NC(=O)Cc3ccc(Cl)cc3)ccc2o1 | / | / | / | -10% | -4% | /
O=C(NCC1CCCC(CNC(=O)Nc2ccc(Cl)cn2)C1)Nc1ccc(Cl)cn1 (configuration not stated) | / | -39% | 11% | -7% | / | 1%
CCN(C(=O)CCNC(=O)Cn1cnc2ccccc2c1=O)c1cc(OC)ccc1OC | / | / | / | 5% | -8% | /
CCCc1cc(=O)[nH]c(Nc2ccc(O)cc2C)n1 | / | / | / | 0% | 15% | /
